Source: PubChem BioAssay
Calls of active or inactive are those of the source.

Key:
Albumin (Bos taurus) = Albumin (Bos taurus) (UniProt P02769); test: compounds binding labelled BSA control protein – biochemical, small-molecule microarray, Alexa647 label, 635/667 nm fluorescence, artefact control for SMM control protein annotation, profiling panel (AID 1118); details: BSA-A647 binding, fluorescence 635 nm, higher = more signal;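 note: score merges 667 nm emission intensity and signal-to-noise per printed compound spot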
[1] = probe aXIP binding to arrayed compounds – biochemical, NeuroSMM set, 635/667 nm fluorescence, primary screen (AID 1119); details: small-molecule microarray, higher = more signal, called active from +8 up or from −8 down;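 note: probe is the protein aXip251-270 applied at 1 µg/mL to compound-printed slides; binding of probe to printed compounds measured as 667 nm fluorescence plus signal to noise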
[2] = probe aNOTCH3 binding on compound microarray – biochemical, small-molecule microarray, 635/667 nm fluorescence, primary screen (AID 1120); details: higher = more signal;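 note: probe is a biotin-tagged antibody raised against NOTCH3 rather than NOTCH3 protein; score merges spot fluorescence near 667 nm with spot signal to noise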
[3] = probe aNOTCH2 binding on compound microarray – biochemical, small-molecule microarray, 635/667 nm fluorescence, primary screen (AID 1121); details: higher = more signal;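 note: score merges feature fluorescence read at 667 nm with its signal to noise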
[4] = target: Carbonic anhydrase 2 (Homo sapiens) (UniProt P00918); test: compounds binding carbonic anhydrase 2 – biochemical, small-molecule microarray, Alexa647-labelled CAII, profiling panel (AID 1122); details: CAII-A647 binding fluorescence, higher = more signal
[5] = COS7 lysate on small-molecule microarray, probe aHis, 635 nm (AID 1123); details: COS7 cell lysate, fluorescence, higher = more signal;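 note: z-score combines 667nm fluorescence intensity with signal-to-noise per printed compound spot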
[6] = probe aLAP1 signal on lysate-treated microarray – cell lysate, small-molecule microarray, COS7 lysate, primary screen (AID 1124); details: probe aLAP1, fluorescence, higher = more signal;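 note: lysate comes from COS7 cells expressing LAP1 and is applied at 0.3 µg/mL; score merges spot fluorescence near 667 nm with signal-to-noise over triplicate slides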
Sam68 (KHDRBS1) = test: compounds binding KHDRBS1 protein – biochemical, small-molecule microarray, 635 nm fluorescence, primary screen (AID 1125); details: higher = more signal;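 note: score merges 667 nm channel intensity with signal to noise over triplicate slides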
[7] = system: Chordin-like protein 2 (CHRDL2); test: compounds binding chordin-like 2 – biochemical, small-molecule microarray, 635 nm fluorescence, primary screen (AID 1126); details: fluorescence 635 nm, higher = more signal;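 note: printed compound slides probed with Chrdl2 protein at 4 µg/mL for 1 h at 4 C; score merges 667 nm emission intensity with signal to noise over three replicate slides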
[8] = target: Concanavalin-A (Canavalia ensiformis) (UniProt P02866); test: compounds binding concanavalin A lectin – biochemical, small-molecule microarray, Alexa647 label, 635 nm, artefact control for SMM control protein annotation, primary screen (AID 1127); details: ConA-A647 binding fluorescence, higher = more signal;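 note: z combines 667 nm emission intensity with signal-to-noise across three replicate slides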
Concanavalin-A (Canavalia ensiformis), sequence (P02866 whole entry, looked up): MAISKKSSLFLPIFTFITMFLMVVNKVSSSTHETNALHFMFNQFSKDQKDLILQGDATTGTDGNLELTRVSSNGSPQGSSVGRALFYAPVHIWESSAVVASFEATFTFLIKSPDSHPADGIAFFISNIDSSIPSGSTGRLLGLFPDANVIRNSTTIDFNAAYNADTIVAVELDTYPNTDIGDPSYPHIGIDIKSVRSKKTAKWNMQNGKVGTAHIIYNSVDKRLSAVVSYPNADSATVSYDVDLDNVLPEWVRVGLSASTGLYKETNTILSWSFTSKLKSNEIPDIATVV

Albumin (Bos taurus), sequence (P02769 whole entry, looked up): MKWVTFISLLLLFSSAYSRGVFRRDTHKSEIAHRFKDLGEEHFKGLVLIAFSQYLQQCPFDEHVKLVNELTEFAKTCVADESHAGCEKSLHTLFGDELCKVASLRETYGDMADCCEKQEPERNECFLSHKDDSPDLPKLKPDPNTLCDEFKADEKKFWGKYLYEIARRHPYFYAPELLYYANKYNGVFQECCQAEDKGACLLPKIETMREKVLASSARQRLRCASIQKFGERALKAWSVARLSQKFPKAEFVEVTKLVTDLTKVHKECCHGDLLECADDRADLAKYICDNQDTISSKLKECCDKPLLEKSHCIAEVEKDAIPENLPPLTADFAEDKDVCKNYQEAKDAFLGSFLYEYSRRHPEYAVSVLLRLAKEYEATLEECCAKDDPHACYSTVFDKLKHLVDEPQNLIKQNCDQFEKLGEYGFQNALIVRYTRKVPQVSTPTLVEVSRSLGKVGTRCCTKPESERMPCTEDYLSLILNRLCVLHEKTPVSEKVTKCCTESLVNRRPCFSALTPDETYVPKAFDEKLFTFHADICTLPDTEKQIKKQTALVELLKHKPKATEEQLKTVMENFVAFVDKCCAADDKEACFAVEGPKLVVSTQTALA

Structure (SMILES) | composite z-score (Albumin (Bos taurus)) | composite Z-score [1] | composite z-score [2] | composite z-score [3] | composite z-score [4] | composite z-score [5] | composite z-score [6] | composite z-score (Sam68 (KHDRBS1)) | composite z-score [7] | composite z-score [8]
COCCNC(=O)OCC1CCCC2(CC(OC(=O)NCCc3ccc(F)cc3)CC(CCC(=O)N[C@@H](C)C(=O)OC)O2)O1 (stereo not given in full) | 0.456 | -0.126 (inactive) | 0.0228 | -0.144 | 0.245 | 0.292 | -0.0037 | 1.3 | 0.581 | 0.769
COC(=O)[C@@]1(Cc2ccc(F)cc2)[C@@H]2C(=CC(=O)[C@H]2CC(=O)C(=O)N(C)C)CN1C(=O)c1ccccc1 | 0.979 | -1.12 (inactive) | 0.476 | 0.308 | 0.785 | 3.01 | 0.663 | 1.21 | 0.13 | 1.16
CC(C)CON=C1[C@H]2CCn3c(=O)n(-c4ccccc4)c(=O)n3[C@H]2[C@H](O)[C@@H]2O[C@H]12 | 0.348 | 0.131 (inactive) | -0.0193 | 0.0145 | -0.0152 | -0.497 | -0.544 | -0.589 | 0.762 | 0.0834
CCOC(=O)CCN1C(=O)[C@H]2[C@H]3[C@H](O)[C@H](O)CC(=NOC[C@@H](O)COCc4ccco4)[C@@H]3CC[C@H]2C1=O | 0.723 | -0.244 (inactive) | -0.0932 | -0.124 | 0.214 | 0.171 | 0.256 | 0.0665 | 0.457 | 0.318
CC(C)(C)OC(=O)CC[C@]1(C(=O)NCc2ccccc2)N=C(c2ccc(OCCCO)cc2)O[C@H]1c1ccccc1 | 0.912 | -0.0089 (inactive) | 0.61 | 0.0216 | 0.735 | 3.07 | 0.378 | 1.3 | -0.672 | 1.11
CCOC(=O)[C@H](Cc1ccccc1)NC(=O)CCC1CC(OC(=O)NCc2ccc3c(c2)OCO3)CC2(CCCC(COC(=O)NCC3CCCCC3)O2)O1 (stereo not given in full) | 0.276 | 0.236 (inactive) | 0.0525 | -0.0891 | 0.579 | 0.575 | -0.243 | 1.3 | 0.799 | 1.06
O=C1c2ccccc2[C@@]2(Cc3ccccc3N(C3CC3)C2=O)[C@H](c2ccc(CO)cc2)N1Cc1ccccc1C(F)(F)F | -0.259 | -0.174 (inactive) | 0.062 | -0.0248 | 0.82 | -0.0061 | 0.439 | 0.219 | -0.338 | -0.657
C[C@H](c1ccccc1)N1C(=O)[C@H]2[C@@H]3C(=CC[C@H]2C1=O)C(=O)[C@H]1O[C@H]1[C@H]3O | 0.166 | -0.0238 (inactive) | -0.111 | -0.147 | -0.182 | -0.51 | 0.172 | -0.136 | 1.02 | 0.471
COC(=O)C1=CCC(c2cccc(Cl)c2)O1 (stereo not given) | 0.431 | 0.0018 (inactive) | -0.112 | -0.0907 | 0.483 | -0.21 | -0.201 | 0.137 | -0.667 | 0.247
CCOC(=O)NN=C1C[C@@H](O)[C@@H](O)[C@@H]2[C@@H]3C(=O)N(CC)C(=O)[C@@H]3CC[C@@H]12 | 0.338 | 0.112 (inactive) | -0.0864 | -0.125 | 0.735 | 0.472 | -0.0313 | 0.976 | 0.0151 | 0.481
COC(=O)[C@H]1COC(c2ccc(OCCCO)cc2)=N1 | 0.543 | 0.0182 (inactive) | -0.16 | -0.0942 | 0.523 | 2.38 | 0.984 | -1.08 | -0.0157 | -0.588
CO[C@@H]1COC(=O)CC=C[C@@H](C)[C@H](OC)COC(=O)[C@H](COCc2ccccc2)NC(=O)CC=C[C@H]1C | -1.39 | 0.0898 (inactive) | -0.0584 | -0.197 | -0.654 | -0.925 | -0.23 | -0.978 | 1.22 | -3.99
CC(CCN1CCCCc2nc(C)c(C)cc21)=NOC(C)CN1CCCc2nc(C)c(C)cc21 (stereo not given) | 0.493 | 1.69 (inactive) | 0.721 | 0.153 | 0.533 | 1.79 | 0.257 | 1.29 | 1.2 | 1.14
COC(=O)[C@H](C)NC(=O)CCC1CC(OC(=O)NCc2ccc3c(c2)OCO3)CC2(CCCC(COC(=O)NCCOc3ccccc3)O2)O1 (stereo not given in full) | 0.469 | 0.794 (inactive) | 0.14 | -0.0889 | 0.356 | 0.508 | 0.114 | 1.3 | 0.344 | 0.906
CCCCCN1CC=CC23O[C@@H]4C=CCOC(=O)[C@@H]4[C@H]2C(=O)N(C(CO)C(C)C)[C@@H]3C1=O (stereo not given in full) | 0.13 | 0.252 (inactive) | -0.0328 | -0.13 | 0.286 | -0.59 | 1.06 | -0.827 | -0.326 | 0.203
COC(=O)[C@@]1(Cc2ccc(OC)cc2)[C@H]2c3cc(C(=O)N4CCCC4)n(Cc4cc(F)c(F)c(F)c4)c3C[C@H]2CN1C(=O)c1ccccc1 | 1.04 | 0.188 (inactive) | 1.69 | 0.882 | 0.765 | 3.06 | 1 | 1.3 | -0.593 | 1.21
Cc1ccc(F)cc1S(=O)(=O)N[C@@H]1CCN(Cc2ccc(CC(C)C)cc2)C1 | 0.118 | -0.316 (inactive) | -0.249 | -0.208 | 0.013 | 0.193 | 0.172 | 0.499 | 0.266 | -1.47
